The panel holds about 83,000 compounds, 20% with a hit somewhere; the sample as a whole holds those more often.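 Treatment: one concentration, 48 hours, 96-well format. Scoring: percent growth, with anything below 10 considered active.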 Values without a mark were called inactive. The source made the active and inactive calls.
Key:
Experiment in all cases: NCI-60 one-dose screen, 48 h (100 = growth as untreated, 0 = no growth, -100 = all killed)
Conditions in all cases: 10 µM unless noted
[1] = system: SR leukemia
[2] = system: RPMI-8226 leukemia
[3] = system: OVCAR-8 ovarian
[4] = system: OVCAR-5 ovarian
[5] = system: OVCAR-4 ovarian
[6] = system: SK-OV-3 ovarian
[7] = system: IGROV1 ovarian
[8] = system: OVCAR-3 ovarian
[9] = system: NCI/ADR-RES ovarian
[10] = system: T-47D breast
[11] = system: BT-549 breast
[12] = system: MDA-MB-435 melanoma
[13] = system: MCF7 breast
[14] = system: HCT-116 colon
[15] = system: HCC-2998 colon
[16] = system: KM12 colon
[17] = system: MDA-MB-468 breast

| SMILES | growth [1] | growth [2] | growth [3] | growth [4] | growth [5] | growth [6] | growth [7] | growth [8] | growth [9] | growth [10] | growth [11] | growth [12] | growth [13] | growth [14] | growth [15] | growth [16] | growth [17] |
| --- | --- | --- | --- | --- | --- | --- | --- | --- | --- | --- | --- | --- | --- | --- | --- | --- | --- |
| CNC(=O)c1cccc(NC(=O)c2ccc3c(c2)nnn3/C(C#N)=C/c2ccccn2)c1 | -5.41% (active) | -23.6% (active) | 10% | 19.6% | 40.6% | 83.4% | -2.48% (active) | -69.2% (active) | 84.3% | -70.4% (active) | -98.7% (active) | 11.5% | -77.2% (active) | -89% (active) | -92.7% (active) | 55.9% | -85.5% (active) |
| COc1ccc2cc([C@H](C)C(=O)N/N=C/c3ccc(Br)cc3)ccc2c1 | 87.3% | 105% | 105% | 100% | 100% | 97.7% | 102% | 114% | 98.2% | 90.3% | 104% | 103% | 90.7% | 103% | 107% | 105% | 100% |
| CC(=O)Nc1ccc(-c2cn(-c3cccc(C(=O)Nc4ccc(N5CCN(C)CC5)cc4)c3)nn2)cn1 | 68% | 70.4% | 81.6% | 107% | 93.4% | 93.8% | 88% | 109% | 89.2% | 94% | 74.6% | 100% | 45.9% | 62.9% | 85% | 68.9% | -9.89% (active) |
| O=C(O)c1cccc(-c2ccc(/C=N/NC(=O)c3[nH]c4ccc(Br)cc4c3-c3ccccc3)s2)c1 | 24.1% | 54.2% | 44.9% | 112% | 42% | 103% | 37.9% | 22.3% | -22.5% (active) | 54.5% | 49.3% | 10.4% | 13.7% | 31.5% | 49.9% | 21.6% | 15.7% |
| COc1cccc(-c2c(C#N)c(-c3ccc(Cl)cc3)nc3n[nH]c(-c4ccc(Cl)cc4)c23)c1 | 16.3% | 7.25% (active) | 48.3% | 69% | 26.5% | 43.9% | 65.2% | 58% | 59.3% | 9.68% (active) | 44% | 46% | 36.2% | 20.6% | 56.6% | 32.5% | 61% |
| CC(=O)Nc1cccc(Nc2nc(NCc3ccccc3)c3ccccc3n2)c1 | -45.3% (active) | -38.3% (active) | -73.6% (active) | -98.4% (active) | -73.2% (active) | -96.2% (active) | -94.1% (active) | -79.3% (active) | -65% (active) | -60.1% (active) | -86.8% (active) | -92.8% (active) | -77.2% (active) | -74.7% (active) | -98.8% (active) | -66% (active) | -93.7% (active) |
| CSc1ccccc1NC(=O)c1ccc2nn(/C(C#N)=C/c3ccccn3)nc2c1 | 1.1% (active) | -41.9% (active) | -3.76% (active) | -86.8% (active) | -55.6% (active) | 42.9% | -67.9% (active) | -87.8% (active) | 2.48% (active) | -78.4% (active) | -98.4% (active) | -18.2% (active) | -82.4% (active) | -97.4% (active) | -94.5% (active) | -44.9% (active) | -84.2% (active) |
| COc1cc(-c2ccc(/C=N/NC(=O)c3[nH]c4ccc(Br)cc4c3-c3ccccc3)o2)cc(OC)c1OC | 78% | 63.2% | 67.2% | 99.6% | 92.3% | 92.6% | 95.1% | 95.6% | 59% | 85.7% | 95.4% | 90.3% | 70% | 76.7% | 110% | 82.3% | 88.6% |
| CSc1ccc(NC(=O)c2ccc3nnn(/C(C#N)=C/c4ccccn4)c3c2)cc1 | -6.85% (active) | -32.6% (active) | -60.6% (active) | -78.6% (active) | -97.4% (active) | 25.5% | -76.7% (active) | -70.7% (active) | -83.9% (active) | -73.4% (active) | -70.4% (active) | -78.4% (active) | -71.3% (active) | 0.694% (active) | -70.6% (active) | -70.4% (active) | -71.3% (active) |
| N#Cc1c(-c2ccc(Br)cc2)nc2n[nH]c(-c3ccc(Br)cc3)c2c1-c1ccc(C(F)(F)F)cc1 | -11.6% (active) | 0.725% (active) | 40.4% | 47.7% | 11.8% | 21.8% | 6.15% (active) | 10.7% | 23.7% | 3.49% (active) | 11.3% | 3.09% (active) | 5.3% (active) | 6.76% (active) | 21.8% | 10.9% | -4.16% (active) |
| CC(C)CCNC(=O)N/C(N)=N/c1nc2ccccc2s1 | 34.4% | 38.2% | 70.7% | 93% | 48.7% | 87.9% | 76.6% | 80.4% | 56.6% | 46.6% | 64.6% | 44.2% | 28.5% | 54.7% | 97.6% | 62.7% | 5.8% (active) |
| CN1CCc2c(sc3ncnc(N/N=C/c4ccc(Cl)cc4Cl)c23)C1 | -16.5% (active) | -9.12% (active) | 6.87% (active) | -18.6% (active) | -40.6% (active) | 0.686% (active) | 30.4% | -56.5% (active) | 8.35% (active) | 76.9% | -40.2% (active) | -23.7% (active) | 3.77% (active) | -64.1% (active) | 24.1% | 24.8% | -67.5% (active) |
| Cc1c(C(=O)NNC(=O)Nc2ccc(Cl)cc2)nnn1-c1ccc(Br)cc1 | 89.9% | 98.7% | 101% | 102% | 86.4% | 79.6% | 97.6% | 116% | 94.4% | 88.8% | 102% | 99.7% | 85% | 90.7% | 106% | 103% | 91% |
| COc1ccc(NC(=O)c2sc3nc(C(C)C)ccc3c2N)cc1 | 60% | 54.5% | 89.1% | 83.2% | 56.7% | 97.9% | 100% | 93.9% | 59.6% | 42% | 88.5% | 87.5% | 79.5% | 94.7% | 100% | 78.2% | 55.8% |
| COc1ccc2nc(Nc3cccc(NC(=O)c4ccc(CN5CCCN(C)CC5)c(C(F)(F)F)c4)c3)ccc2c1 | 4.09% (active) | -31.7% (active) | 2.26% (active) | -84.5% (active) | -94.4% (active) | -62.4% (active) | -56.4% (active) | -48.8% (active) | -43.1% (active) | -44.6% (active) | -61.4% (active) | -42.8% (active) | -62.8% (active) | -47.1% (active) | -62.6% (active) | -47.5% (active) | -71.1% (active) |
| N/C(=N\c1nc2ccccc2s1)NC(=O)NCCCCCCO | 32.4% | 46% | 50.7% | 74.5% | 17.8% | 59.1% | 61.5% | 61.8% | 24.3% | 9.9% (active) | 21.4% | 41.2% | 30% | 36.9% | 82% | 55.1% | 2.33% (active) |

Reference: PubChem BioAssay (NCI)
